An excerpt weighted towards active compounds, which were near 14% of everything screened.
Sm TGR block: blocks Schistosoma mansoni thioredoxin glutathione reductase; Q962Y6; purified TGR, DTNB reduction, TNB absorbance 405 nm; Potency, µM (doses to about 114 µM), hits mostly inhibitors; 3% of 360,000 active; note: nearly all actives have a fitted effect of over 60% in size
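Kinetic colorimetric format: TGR-catalysed, NADPH-driven DTNB reduction monitored via TNB absorbance. Enzyme dispensed at 20 nM; compound exposure 15 min at room temperature before reaction start.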
HCMV antiviral: blocks human cytomegalovirus replication. activity change, negative = inhibition, % at 57.5 µM. HFF cells, HCMV-luciferase reporter, 72 h; hits give low values. 4.5% of 410,000 active; in the data active = activity change below about -60%; inconclusive = no clear call, values can overlap the other calls; inactive = above about -39%
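Screen run at 2 compound doses on HFFs infected with reporter HCMV, MOI 1 PFU/cell. Luciferase activity from cell lysates at 72 h post infection gave inhibition relative to buffer-only and Salinomycin wells.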
Pf growth 96h: P. falciparum growth inhibition at 96 hour, primary screen for plastid delayed-death inhibitors. P. falciparum luciferase reporter growth, 96 h. Potency, µM (series often up to 28.7 µM), usual class: inhibitors. 6.9% of 320,000 active. AID 504834
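96 h incubation, 37 C, 5% CO2, of luciferase-reporter P. falciparum-infected RBCs (2% hematocrit, 0.05% parasitemia final) with test compounds; endpoint luminescence.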
FBPA Giardia inh: Giardia lamblia aldolase inhibition; A8B2U2; purified Giardia FBPA; Potency, µM (doses to about 59.6 µM), usual class: inhibitors; 0.71% of 290,000 active; AID 2451; note: nearly all actives have a fitted effect of over 55% in size
Target sequence (A8B2U2 whole entry, looked up): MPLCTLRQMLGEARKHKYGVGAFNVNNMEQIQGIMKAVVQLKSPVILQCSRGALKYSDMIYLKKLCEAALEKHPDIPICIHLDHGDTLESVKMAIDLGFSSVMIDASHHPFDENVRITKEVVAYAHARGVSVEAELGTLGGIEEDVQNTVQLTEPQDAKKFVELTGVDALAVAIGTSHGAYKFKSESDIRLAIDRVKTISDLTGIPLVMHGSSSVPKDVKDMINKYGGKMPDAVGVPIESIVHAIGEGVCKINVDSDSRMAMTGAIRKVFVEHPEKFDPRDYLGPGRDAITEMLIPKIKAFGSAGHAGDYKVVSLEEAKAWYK
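Giardia FBPA (40 nM reagent) was preincubated 10 min at RT with compound (up to 57.5 uM final), then substrate plus GAPDH/TPI/NAD/arsenate coupling system with diaphorase/resazurin was added; resorufin fluorescence (525/598 nm) was read after 20 min.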
Pf growth 48h: P. falciparum growth inhibition at 48 hours (one generation) | P. falciparum luciferase growth in erythrocytes, 48 h | Potency, µM (top dose mostly 28.7 µM), usual class: inhibitors | 5.9% of 310,000 active | AID 504832
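Here the parasites carry a stable luciferase gene and grow inside erythrocytes in Albumax-based RPMI medium with compound for one erythrocytic cycle. Activity is scored as loss of luminescent signal.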
Numbers stand for hits; n = inactive; u = inconclusive; x = no result shown; ! = not active in a repeat. Unless noted, calls come from the whole dose curve; as a rule, active = well fitted curve in the direction sought with a large enough effect; inconclusive = small, poorly fitted or top-dose-only effect, or another doubt; inactive = no such curve, though single readings can be large; an effect the other way counts as inactive or inconclusive.

SMILES | Sm TGR block | HCMV antiviral | Pf growth 96h | FBPA Giardia inh | Pf growth 48h
C=CCn1c(SCC(=O)NCC2CCCO2)nc2scc(-c3ccc(OC)cc3)c2c1=O (centres undefined) | n | n | 5.22µM | n | n
CN1CCCC1=Nc1ccccc1 | x | n | x | x | x
COC(C(=O)C(O)C(C)O)C1Cc2cc3cc(OC4CC(OC5CC(O)C(O)C(C)O5)C(O)C(C)O4)c(C)c(O)c3c(O)c2C(=O)C1OC1CC(OC2CC(OC3CC(O)C(OC)C(C)O3)C(O)C(C)O2)C(O)C(C)O1 (centres undefined) | x | -98 | x | x | x
COc1cccc(CN(C)C(=O)c2cccc(S(=O)(=O)N3CCN(c4ccccc4)CC3)c2)c1OC | x | -70 | x | x | x
CCc1ccc(NC(=O)c2cnc(SC)nc2C)cc1 | n | n | u | n | n
CCOc1ccccc1NC(=O)C(OC(=O)c1ccccc1O)c1ccccc1 (centres undefined) | n | n | u | n | n
COc1ccc(-c2noc(CCC(=O)NCCN(C)Cc3ccccc3)n2)cc1 | 89µM | n | n | n | n
CC(=O)N/C(=C\c1ccccc1)C(=O)OCc1cccc(S(=O)(=O)N(C)C)c1 | n | n | u | n | u
CCc1ccc(-n2c(O)c(C=NCCN(CC)CC)c(=O)[nH]c2=O)cc1 | 22µM | n | n | n | n
CCOc1ccc(-c2cccc(NC(=O)c3cccs3)c2)nn1 | n | n | 3.7µM | x | 5.2µM
Cc1ccc([N+](=O)[O-])cc1NC(=O)c1ccccc1 | n | u | 2.1µM | n | n
Cc1cc(C)c(NC(=O)Cc2csc(C)n2)c(Cl)c1 | n | -61 | x | x | x
Nc1sc(-c2ccccc2)c(Cc2ccccc2)c1C(=O)O | n | n | n | n | n
COc1ccc(OC)c(NC(=O)CSc2ncccn2)c1 | n | n | n | n | x
COc1ccc2cc1Oc1cc3c(cc1OC)CC[N+](C)(C)C3Cc1ccc(cc1)Oc1c(OC)c(OC)cc3c1C(C2)[N+](C)(C)CC3 (centres undefined) | x | x | n | x | n
O=C(N/N=C/c1cc(Br)c(Br)o1)C(O)c1ccccc1 (centres undefined) | 39.8µM | n | u | n | n
O=C(c1ccccc1)c1ccc(C(=O)N2CCOCC2)cc1 | n | n | n | n | n
COCCn1c(C)cc(C(=O)CSc2nc3ccccc3o2)c1C | n | n | n | n | n
CCN(CC(=O)Nc1cccc(OC)c1)c1ncnc2sc(C)c(C)c12 | n | -74 | n | n | n
COC(=O)[C@@]1(Cc2ccccc2)[C@H]2c3cc(C(=O)N(C)C)n(Cc4nc5ccccc5[nH]4)c3C[C@H]2CN1C(=O)c1ccccc1 | x | x | x | n | x
COCCNc1oc(Cc2cccc3ccccc23)nc1C#N | u | n | u | n | u
CC(C)C(=O)NC(=S)Nc1ccccc1N1CCN(C(=O)c2ccc(Cl)cc2)CC1 | u | n | n | n | 1.5µM
Cc1ccc(C)c(OCCC(=O)N2CCN(S(=O)(=O)c3ccc([N+](=O)[O-])cc3)CC2)c1 | n | n | u | x | u
Cc1cccc(-n2c(C)nc3ccccc3c2=O)c1C | n | -76 | n | n | n
CCCCN(C(=O)CSCc1ccc(C)cc1)c1c(N)n(CCC)c(=O)[nH]c1=O | n | n | n | x | n
SMILES | Sm TGR block | HCMV antiviral | Pf growth 96h | FBPA Giardia inh | Pf growth 48h
O=C(NCCC1=CCCCC1)c1ccc(Cl)c(S(=O)(=O)N2CCCCC2)c1 | n | -80.8 | 5.86µM | n | 9.28µM
O=C(/C=C/c1ccc(O)c(O)c1)O[C@@H]1C[C@](O)(C(=O)O)C[C@@H](O)[C@H]1O | n | -60.2! | n | x | n
CCCCNC(=O)C(C)(C)n1cc(NC(=O)Cc2ccc(F)cc2)cn1 | x | n | x | x | x
N#Cc1cccc(NC(=O)N2CC[C@@]3(CCCN(S(=O)(=O)c4ccccc4)C3)C2)c1 | x | x | x | n | x
O=C(c1ccc(-c2ccc([N+](=O)[O-])cc2)o1)N1CCCCCCC1 | 20µM | n | n | x | n
O=C1N=C(N2CCOCC2)S/C1=C\c1ccccc1OS(=O)(=O)c1ccccc1 | n | u | u | n | u
CC(C)c1ccc(Nc2ncnc3c2c(-c2ccccc2)cn3-c2ccccc2)cc1 | n | n | x | x | x
O=C(CSc1nnc(-c2ccccn2)o1)Nc1ccccc1 | x | n | u | n | n
CSC1=N/C(=C\c2cccnc2)C(=O)N1c1ccccc1 | n | u | u | n | n
CCC(=O)Nc1cc(NC(=O)CSc2ncc(-c3ccc(F)cc3)n2Cc2ccco2)ccc1C | 44.7µM | n | n | n | n
CCC(C)NC(=O)CSc1nc2cc(S(=O)(=O)N3CCOCC3)ccc2n1CC (centres undefined) | n | n | n | x | n
Cc1ccc(CN(Cc2ccco2)C(=S)NCC(=O)NCc2cccnc2)cc1 | n | n | n | u | n
NS(=O)(=O)c1ccc(CNC(=S)NC2CC2)cc1 | n | u | 2.08µM | n | n
CCOC(=O)c1cnn(-c2cccc(F)c2)c1C1CCNCC1 | 44.7µM | n | x | x | x
O=C(OCC(=O)N1CCN(C(=O)c2ccco2)CC1)c1ccccc1NCCO | n | n | u | x | n
COCc1c(C(=O)N2CCN(Cc3nc4ccccc4s3)CC2)oc2ccccc12 | n | n | n | x | n
Cc1nc(NC(=O)c2ccc(Cl)cc2)sc1-c1csc(Nc2cccc(F)c2)n1 | n | x | 2.6µM | n | 13µM
O=C(COc1ccc(Cl)cc1)OCCNC12CC3CC(CC(C3)C1)C2 | x | x | n | x | n
COc1ccccc1NS(=O)(=O)c1ccc(C(=O)N2CCN(c3ccccn3)CC2)cc1 | x | n | x | x | x
O=C(O)C1=C[C@@H](c2csc3ccccc23)C[C@@H](OCCCCO)O1 | n | n | n | n | n
O=[N+]([O-])/C(C(Cl)=C(Cl)Cl)=C(/NC1CC1)Sc1ccccc1 | 4µM | n | u | u | n
COc1cc(NC(=O)c2cnn(-c3cccc(F)c3)c2C2CCNCC2)cc(OC)c1OC | n | n | x | x | x
CCCCNC(=O)CC1N=C2c3ccccc3N=C(SCC(=O)Nc3cccc(C)c3)N2C1=O (centres undefined) | n | u | 2.6µM | n | 1.9µM
O=C(Nc1ccc(C(=O)N2CCCCC2)cc1)C1=CSCCO1 | n | n | u | x | n
CCCCNC(=S)N(Cc1ccco1)Cc1cc2cc3c(cc2[nH]c1=O)OCCO3 | n | n | n | n | u
SMILES | Sm TGR block | HCMV antiviral | Pf growth 96h | FBPA Giardia inh | Pf growth 48h
CCC[C@H]1[C@@H](NS(=O)(=O)c2cccc([N+](=O)[O-])c2)CC[C@@]23CCCN2C(=O)CCC[C@@H]13 | x | n | x | x | x
O=C(CSc1nnc(-c2ccco2)n1-c1ccccc1)NCC1CCCO1 (centres undefined) | n | -69.0 | n | n | n
Cc1c(NC(=O)CN2C(=O)NC(CCc3ccccc3)C2=O)c(=O)n(-c2ccccc2)n1C (centres undefined) | 22µM | n | n | n | n
CC12CCC(O)CC1CCC1C2CCC2(C)C(C3=CC(=O)OC3)CCC12O (centres undefined) | x | -98.7 | x | x | x
COc1ccc(NC(=S)Nc2cccc(C(C)=O)c2)cc1OC | u | n | 12µM | n | n
CCOc1ccc(C2CC(c3cccc(OC)c3OC)n3nnnc3N2)cc1Cl (centres undefined) | n | n | n | n | 12µM
Oc1c(CN2CCCCC2)ccc2cccnc12 | x | -74 | x | x | x
Cc1nnc(SCC(=O)Nc2nnc(SCc3cccc(Br)c3)s2)s1 | n | n | 7.4µM | n | n
O=C1O[C@@H](c2ccccc2)C[C@@H](O)C(=O)CCc2ccccc21 | x | n | x | x | x
Cc1nc(N)c(CC(Br)CBr)c(Cl)n1 (centres undefined) | n | -68 | u | n | 0.074µM
COc1ccc(OC)c(NC(=O)c2cc(-c3cc(C)ccc3O)n[nH]2)c1 | n | n | 6.57µM | n | u
Cc1cc2oc(=O)cc(CN3CCCCC3C)c2cc1C (centres undefined) | u | n | 9.3µM | n | 10µM

Compound activity from PubChem BioAssay.
